Unmarked numbers belong to inactive results. No rule for the calls is given here.

The target of the experiment is Pantothenate synthetase (Mycobacterium tuberculosis (strain ATCC 25618 / H37Rv)) (UniProt P9WIL5). The experiment is described as follows: Recombinant Mtb pantothenate synthetase (PanC) inhibitors, coupled enzyme, confirmatory (AID 375).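 Also: 0% = full reaction with vehicle and 100% = no enzyme background.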 Particulars: coupled enzyme assay; at 10 µM, stronger effect = higher value.
Pantothenate synthetase (Mycobacterium tuberculosis (strain ATCC 25618 / H37Rv)), sequence (P9WIL5 whole entry, looked up): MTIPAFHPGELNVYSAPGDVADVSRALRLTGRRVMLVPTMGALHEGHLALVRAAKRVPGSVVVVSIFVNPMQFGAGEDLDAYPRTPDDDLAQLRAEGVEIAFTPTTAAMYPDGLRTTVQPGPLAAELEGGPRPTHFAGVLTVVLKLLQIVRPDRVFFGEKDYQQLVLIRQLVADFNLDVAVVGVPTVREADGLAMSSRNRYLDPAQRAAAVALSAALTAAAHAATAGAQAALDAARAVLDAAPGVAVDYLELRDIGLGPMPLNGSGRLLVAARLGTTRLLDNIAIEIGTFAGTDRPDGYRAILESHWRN
As for `COC(=O)c1ccccc1NC(=O)Cn1ccnc1`, the inhibition is 0%.

As for `CSc1ccccc1C(=O)NC1CC2CCC1C2` (stereo not given), the inhibition was 0%.

Turning to `Cc1ccc(N2CC(C(=O)Nc3ccc4c(c3)OCO4)CC2=O)cc1` (stereo not given), the inhibition was 6%.

On to `Cc1ccccc1NS(=O)(=O)c1cc(C(=O)N2CCCC2)ccc1C`, for which the inhibition is 0%.

For `CN1C(=O)C(O)(CC(=O)c2ccccc2O)c2cc(Br)ccc21` (stereo not given), the inhibition was 0%.

`COc1ccc(S(=O)(=O)N2CCC(C(=O)c3ccc4c(c3)OCCO4)CC2)cc1`: the inhibition is 0%.

In the case of `COc1nc(Oc2ccc(=O)n(C)n2)nc(N(C)C)n1`, the inhibition is 4%.

Regarding `COc1ccc(NC(=O)CN2CCN(S(=O)(=O)c3ccc(Cl)cc3)CC2)cc1`, the inhibition is 13%.

Take `COc1cc(C(=O)N(C)c2nnc(-c3cccnc3)s2)cc(OC)c1OC`: the inhibition is 0%.

`COc1ccc2c(c1)CCc1c(C(=O)N3CC4(C)CC3CC(C)(C)C4)noc1-2` (stereo not given): the inhibition is 0%.

With `CCOP(=O)(c1ccc(N(C)C)cc1)C(O)c1cc(OC)c(OC)c(OC)c1` (stereo not given), the inhibition is 0%.

With `Cc1ccc2c(CNCc3ccco3)cc(=O)oc2c1`, the inhibition is 0%.

Consider `N#Cc1c(NC(NC(=O)c2ccco2)C(=O)c2ccccc2)sc2c1CCCC2` (stereo not given), for which the inhibition is 2%.

As for `CC(C)OC(=O)CSc1nc2cccnc2n1C1CCCCC1`, the inhibition was 4%.

In the case of `CC1(C)Cc2cccc(OCC(O)CN3CCN(c4ccccn4)CC3)c2O1` (stereo not given), the inhibition is 0%.

For the compound `CC1=CCC(C(C)(C)NC(=O)c2ccccc2)C/C1=N\O` (stereo not given), the inhibition was 0%.

As to `FC(F)(F)c1cc(-c2ccco2)nc(NCc2ccco2)n1`, the inhibition is 0%.

Take `CC(COc1ccccc1)N(CCCl)Cc1ccccc1` (stereo not given): the inhibition is 0%.

For the compound `Cc1cc(C(F)(F)F)c2c(C)nn(CCc3nn[nH]n3)c2n1`, the inhibition is 0%.

In the case of `O=C(Nc1cccc(C(F)(F)F)c1)c1cccnc1N1CCCC1`, the inhibition was 4%.

Take `Cc1ccc2cc(C#N)c(N3CCCC3)nc2c1C`: the inhibition is 4%.

On to `Cc1ccc(S(=O)(=O)N[C@@H](C)C(=O)N2CCC(C(=O)N3CCC[C@H]3C(=O)O)CC2)cc1`, for which the inhibition was 0%.

Consider `CC1CCCc2sc3nc(NCc4ccco4)n4ncnc4c3c21` (stereo not given), for which the inhibition was 0%.

`CC(C)CSc1nc2ccccc2n1CC(N)=O`: the inhibition is 5%.

For `CCn1c(C)nc2cc(C(=O)OC(C(F)(F)C(F)F)C(F)(F)C(F)F)ccc21`, the inhibition was 0%.

On to `Cn1c(=O)[nH]c(=O)c2c1nc(NCCCn1ccnc1)n2Cc1cccc(Br)c1`, for which the inhibition is 0%.

Consider `Clc1ccccc1CN1CCc2sccc2C1`, for which the inhibition was 0%.

On to `O=C(CCS(=O)(=O)c1cccc2nsnc12)N1CCN(Cc2ccc3c(c2)OCO3)CC1`, for which the inhibition was 0%.

As to `CC[N+](C)(C)Cc1ccccc1Br`, the inhibition was 0%.

Regarding `CC(=O)OCC(=O)[C@@]12OC3(CCCC3)O[C@@H]1C[C@H]1[C@@H]3CCC4=CC(=O)C=C[C@]4(C)[C@@]3(F)[C@@H](O)C[C@@]12C`, the inhibition was 1%.

On to `CCc1nn(CC(=O)N2CCN(Cc3ccc4c(c3)OCO4)CC2)c(=O)c2cc3occc3n12`, for which the inhibition is 5%.

As for `O=C(NCCC1=CCCCC1)N[C@@H](Cc1ccccc1)C(=O)O`, the inhibition is 6%.

For `Clc1ccc(-c2nnc3sc(-c4ccc(Br)o4)nn23)cc1`, the inhibition is 0%.

For `CCOc1ccc(NC(=O)CN2CCN(CC(=O)Nc3ccc(F)c(F)c3)CC2)cc1`, the inhibition is 0%.

`CC1CN(C(=O)c2scc3c2OCCO3)CC(C)O1` (stereo not given): the inhibition is 2%.

`O=C(CSCc1ccccn1)Nc1ccccc1`: the inhibition is 0%.

Consider `Cc1[nH]nc2c1C(CCc1ccccc1)C(C#N)=C(N)O2` (stereo not given), for which the inhibition is 0%.

As for `CCOCC(=O)Nc1nc2ccc(OC)cc2s1`, the inhibition is 0%.

For the compound `COc1ccccc1CN(Cc1nc2ccccc2c(=O)[nH]1)C(=O)Nc1ccccc1`, the inhibition is 0%.

On to `COc1ccc(OC)c(C2C(C(=O)Nc3cccnc3)=C(C)NC3=C2C(=O)CCC3)c1` (stereo not given), for which the inhibition is 0%.

The values are drawn from PubChem BioAssay.
